Assay outcomes: PubChem BioAssay, several laboratories
In the library only some 4.1% were active in any assay of this set; here they are far more common.
IDE cell inh: inhibits human insulin-degrading enzyme in HEK cells | inhibition, % at 5.59 µM | 0.41% of 320,000 active | FAbetaB cleavage, fluorescence polarization;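 active means percent inhibition above the average of all tested compounds plus 3 SD, set per screening campaign, cut at about 16% in these data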;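 further: IDE supplied by intact live HEK cells; FP after avidin binding of uncleaved biotin substrate so inhibition keeps polarization high; 0% = DMSO wells and 100% = 60 µM reference IDE inhibitor Ii1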
Target sequence (P14735 whole entry, looked up): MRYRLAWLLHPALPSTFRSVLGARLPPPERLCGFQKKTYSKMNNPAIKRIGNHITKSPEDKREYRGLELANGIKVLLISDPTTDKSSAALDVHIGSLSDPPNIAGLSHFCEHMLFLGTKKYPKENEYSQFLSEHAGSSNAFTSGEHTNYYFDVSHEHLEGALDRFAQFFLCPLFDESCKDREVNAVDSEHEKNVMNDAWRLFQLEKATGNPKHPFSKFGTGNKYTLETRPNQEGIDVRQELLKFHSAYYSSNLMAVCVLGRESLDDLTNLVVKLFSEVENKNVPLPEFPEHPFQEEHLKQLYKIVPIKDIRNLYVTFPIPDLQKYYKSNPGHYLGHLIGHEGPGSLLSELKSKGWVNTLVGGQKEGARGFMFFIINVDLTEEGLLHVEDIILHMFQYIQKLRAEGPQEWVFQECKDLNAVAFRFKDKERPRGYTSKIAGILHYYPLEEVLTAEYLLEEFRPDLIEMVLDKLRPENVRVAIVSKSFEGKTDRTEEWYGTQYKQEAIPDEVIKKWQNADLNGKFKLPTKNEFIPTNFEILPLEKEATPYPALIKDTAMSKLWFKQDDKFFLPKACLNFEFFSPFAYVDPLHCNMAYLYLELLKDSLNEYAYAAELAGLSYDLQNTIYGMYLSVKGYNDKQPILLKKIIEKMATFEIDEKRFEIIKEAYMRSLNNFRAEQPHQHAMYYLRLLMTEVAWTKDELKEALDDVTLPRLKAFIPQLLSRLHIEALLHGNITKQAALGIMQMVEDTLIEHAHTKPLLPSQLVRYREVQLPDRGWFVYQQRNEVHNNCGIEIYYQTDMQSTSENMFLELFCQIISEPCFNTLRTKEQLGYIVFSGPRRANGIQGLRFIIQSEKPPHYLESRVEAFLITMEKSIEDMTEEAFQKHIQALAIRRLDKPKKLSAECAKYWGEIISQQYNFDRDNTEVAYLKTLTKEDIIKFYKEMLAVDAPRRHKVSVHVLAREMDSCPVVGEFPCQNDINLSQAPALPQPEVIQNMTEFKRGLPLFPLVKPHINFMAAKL
IDE cell activ: boosts human insulin-degrading enzyme activity in HEK cells; FAbeta-B cleavage, fluorescence polarization; 0% vehicle, 100% cell-free pure enzyme wells; activation, % at 5.96 µM; 0.073% of 340,000 active; AID 493087;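 active means activation above the mean of all tested compounds plus 3 SD, set per screening campaign, cut at about 17% in these data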
CaV13 FRET inh: Primary screen for inhibitors of IQ motif and Ca2+-dependent inactivation inhibitor domain binding in CACNA1D, Förster resonance energy transfer in living cells, …; inhibition, % at 12.3 µM; 0.098% of 340,000 active; HEK cells, CFP/YFP FRET ICDI-IQ, plate reader, 10 min; percent FRET-ratio fall versus neutral wells;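 active means mean replicate inhibition of at least 30% and at least 1% of replicates passing that level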;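 further: 0% = median of the neutral control wells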
PfM18AAP inh: blocks P. falciparum M18 aspartyl aminopeptidase; recombinant PfM18AAP, H-Glu-NHMec fluorogenic cleavage; inhibition, % at 7.35 µM; 1.2% of 290,000 active; AID 1822;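 active means inhibition above the campaign mean inhibition over all tested compounds plus 3 SD, cut at about 28% in these data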;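 further: 0% = plate median of test compound wells and 100% = 2 mM ZnCl2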
PolyA inh: inhibitors of polyadenylation in S. cerevisiae. AID 1875. activity score, % at 12 µM. 0.02% of 300,000 active. S. cerevisiae SKY197-pL101 polyadenylation reporter, beta-gal luminescence; efflux-impaired pdr1/pdr3 knockout yeast; score 100 = 6 SD above DMSO;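 active means lowest replicate activity score at least 50, where 100 means six control SD above control mean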;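 further: yeast exposed to compound for 9 h at 30 °C; higher score means more reporter readthrough which indicates perturbed polyadenylation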
ALR H2O2 inh: human ALR oxidase inhibition via reduced H2O2. P55789. purified ALR, DTT oxidation, H2O2 HRP-luminol luminescence. inhibition, % (no concentration beside the values). 3.8% of 290,000 active;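 active means mean replicate inhibition above about 79%, with every replicate also reaching it, limit read from the data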
An asterisk follows results filed as active; · = not tested or not shown.

SMILES	IDE cell inh	IDE cell activ	CaV13 FRET inh	PfM18AAP inh	PolyA inh	ALR H2O2 inh
CCCn1cnc2cc(NCc3cccc(OC)c3)ccc21	-7	10	-11	14	3	95*
COC(=O)C1=C(C)N(CC(C)C)C(=S)NC1c1ccc(-c2ccccc2)cc1 (stereo unspecified)	·	·	-3	·	·	·
CCN(CCNC(=O)C1CCCN(Cc2nc(-c3ccc(OC)cc3)oc2C)C1)c1ccccc1 (stereo unspecified)	3	3	-6	2	17	96*
O=C(c1ccc(Sc2ccc(F)cc2)c([N+](=O)[O-])c1)N1CCOCC1	-1	0	-2	-2	1	-17
O=[N+]([O-])c1ccc(NN=Cc2cccc([N+](=O)[O-])c2)cc1	·	0	-9	·	·	·
COc1ccc(C2=NOC3(CC(=O)N(c4ccc(F)cc4)C3=O)C2)cc1 (stereo unspecified)	6	-2	1	-3	-9	-2
O=S(=O)(c1ccc(Cl)nc1)N1CCC(Cc2ccccc2)CC1	1	3	-2	·	·	99*
c1ccc(Nc2cccc(Nc3ccccc3)n2)cc1	-1	-7	·	11	-48	99*
CC(=O)Nc1ccc(NC(=O)CSc2ncc(C(=O)Nc3ccccc3)c(=O)n2C)cc1	-3	-5	-16	·	2	99*
CC1CCCC(C)N1C(=O)COC(=O)c1ccc(Br)c(S(=O)(=O)N2CCOCC2)c1 (stereo unspecified)	-1	6	-5	·	·	-3
Cc1oc(-c2ccccc2F)nc1CS(=O)CC(=O)NCc1ccccc1 (stereo unspecified)	2	2	-2	2	-1	97*
O=c1cc(-c2ccc(O)cc2)oc2c([C@@H]3O[C@H](CO)[C@@H](O)[C@H](O)[C@H]3O)c(O)c([C@@H]3O[C@H](CO)[C@@H](O)[C@H](O)[C@H]3O)c(O)c12	-1	7	-9	13	7	·
Nc1ccc(Oc2ccc3nc(-c4ccccc4)c(-c4ccccc4)nc3c2)cc1	3	5	1	-12	13	0
CN(C)c1ccc(C(CC(=O)c2ccccc2)C2CCCCC2=O)cc1 (stereo unspecified)	4	0	-18	-5	-11	98*
CC1CN(c2ccccc2)NC1=O (stereo unspecified)	5	-3	6	-9	-4	99*
COc1ccc2c(c1)c1ncn(CCc3ccccc3)c(=O)c1n2C	8	-1	-11	-8	-25	91*
CCCCn1c(NCc2ccccc2O)nc2ccccc21	5	1	-6	1	16	98*
Cc1ccccc1OCCC(=O)Nc1ccccc1C(=O)N1CCCCC1	-2	2	-1	·	·	-1
COc1ccc(NC(=O)CSc2nc(O)cc(=O)n2-c2ccc(OC)cc2)cc1	3	7	-8	4	-15	99*
CN1CCCC(CN2c3ccccc3Sc3ccccc32)C1 (stereo unspecified)	-3	3	-5	10	4	99*
O=C(C1CC1c1ccccc1)N1CCOCC1 (stereo unspecified)	2	4	-5	-1	6	98*
CC1(C)CC(=O)C(C(N)=NC(=O)c2ccc([N+](=O)[O-])cc2)=C(O)C1	6	0	-21	-2	-23	89*
O=C(N/N=C1\CCCc2c1[nH]c1ccc(Cl)cc21)c1ccncc1	3	-1	10	·	7	2
Cc1ccc(NC(=O)CN2C(=O)S/C(=C/c3ccc(-c4cc(C(=O)O)ccc4C)o3)C2=O)cc1C	2	5	-8	6	-9	-20
COC(=O)C1C(=O)C2=C(CC1C)Nc1ccccc1NC2c1ccc(C)s1 (stereo unspecified)	0	3	-3	6	-13	44
CC(C)Cc1csc(NC(=O)c2ccc(Cl)cc2)c1C(=O)O	-1	2	-5	-8	-15	12
CCOc1ccccc1C(=O)N1CCN=C1SCc1cccnc1	-3	-1	-2	8	8	99*
Cc1ccn2cc(-c3cccc(NC(=O)C(C)C)c3)nc2c1	7	2	-7	2	15	4
C[C@H](CO)N1C[C@H](C)[C@@H](CN(C)C(=O)Nc2ccc(C(C)(C)C)cc2)OCc2cn(nn2)CCCC1=O	·	·	-5	·	·	·
CC12CCC(C/C1=N\OC(=O)c1c(F)cccc1F)C2(C)C (stereo unspecified)	8	9	-13	-11	6	-3
